This passage reports Potency and outcome results from PubChem BioAssay (Tox21).

Test [1] can be described thus: qHTS assay to identify small molecule agonists of the vitamin D receptor (VDR) signaling pathway - cell viability counter screen (AID 743224). Also: series mostly up to about 63 µM; nearly all actives have a fitted effect of over 50% in size. In outline: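 Cells: VDR-bla, 2,000/well, settled 4 h. Treatment: compounds in DMSO, 16 h, 37C/5% CO2. Readout: CellTiter-Glo luminescence after 30 min RT.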
For orientation: Quantitative high-throughput screening tests each substance at several concentrations.

A short description of test [2]: qHTS assay to identify small molecule antagonists of the vitamin D receptor (VDR) signaling pathway - cell viability counter screen (AID 743225). Also: nearly all actives have a fitted effect of over 50% in size. An outline of the steps: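 Compounds were pinned onto VDR-bla HEK 293T cells together with 1-alpha,25-dihydroxyvitamin D3 at 3 nM final. After 16 h at 37C and 5% CO2 plus the reporter readout, cell viability was measured by CellTiter-Glo luminescence (30 min, room temperature).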

A short description of test [3]: qHTS assay to identify small molecule agonists of the NFkB signaling pathway (AID 1159509; active = well fitted curve in the direction sought with a large enough effect in the signal ratio in the repeat runs, not every such curve was filed as active; the % refers to the signal ratio; also: series mostly up to about 61 µM). An outline of the steps:
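Readout: FRET fluorescence, 405 nm excitation, 460/530 nm emission; beta-lactamase expression disrupts FRET. Cells: ME-180 stably carrying NF-kB-driven bla reporter. Compound exposure 5 hr, 37 C, 5% CO2.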

A short description of test [4]: qHTS assay to identify small molecule agonists of the NFkB signaling pathway - cell viability counter screen (AID 1159515; calls by dose curve; also: series mostly up to about 61 µM; nearly all actives have a fitted effect of over 55% in size). In outline:
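Cells are seeded (2,000 NFkB-bla ME-180 per well), rested overnight, and dosed with DMSO-dissolved compounds for 5 hr at 37 C. Viability is then read by CellTiter-Glo luminescence after 30 min at room temperature.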

Test [5] is described as follows: qHTS assay to identify small molecule agonists of the endoplasmic reticulum stress response signaling pathway (AID 1159516; active = well fitted activation curve with a large enough effect in the signal ratio in the repeat runs, not every such curve was filed as active; the % refers to the signal ratio). In outline: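 Cells are seeded at 1,500 per well and incubated overnight. Compounds in DMSO are added for 5 hr at 37 C, then beta-lactamase FRET substrate for 2 hr at room temperature, and fluorescence at 460 and 530 nm is measured.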
Test [6] is described as follows: qHTS assay to identify small molecule agonists of the endoplasmic reticulum stress response signaling pathway - cell viability counter screen (AID 1159517; calls by dose curve;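 also: HeLa cells carrying an ER stress response element beta-lactamase reporter; series mostly up to about 61 µM; nearly all actives have a fitted effect of over 50% in size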). An outline of the steps: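 Cytotoxicity of test compounds toward ESRE-bla HeLa cells was assessed after 5 hr exposure. The luminescent CellTiter-Glo signal was measured 30 min after reagent addition.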
Test [7] can be described thus: qHTS assay to identify small molecule antagonists of the retinoid-related orphan receptor gamma (ROR-gamma) signaling pathway - cell viability counter screen (AID 1159520). Also: nearly all actives have a fitted effect of over 50% in size. An outline of the steps:
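Tet-on ROR gamma CHO cells (1,000/well) were plated 4 hr, given compounds in DMSO for 2 hr at 37 C, then induced with 1 uM final doxycycline for 16 hr. Viability was read as ATP by CellTiter-Glo luminescence after 30 min.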

In test [8] the target is Nuclear receptor ROR-gamma (Homo sapiens) (UniProt P51449). In words: qHTS assay to identify small molecule antagonists of the retinoid-related orphan receptor gamma (ROR-gamma) signaling pathway (AID 1159521). In outline: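 Test compounds were applied to Tet-on RORγ CHO cells 2 h ahead of doxycycline hyclate (1 uM final). Luciferase reporter activity was quantified by luminescence after 16 h at 37 C and 5% CO2.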

The nature of test [9]: qHTS assay to identify small molecule agonists of the AP-1 signaling pathway - cell viability counter screen (AID 1159525; calls by dose curve; also: nearly all actives have a fitted effect of over 55% in size). An outline of the steps:
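Each titration point was normalised to DMSO and tetra n-octyl ammonium bromide controls. The read was Cell Titer Glo luminescence after 30 min at RT, following 5 h compound exposure of ME-180 AP-1-bla cells at 37 °C.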

The nature of test [10]: qHTS assay to identify small molecule agonists of the AP-1 signaling pathway (AID 1159526; calls by dose curve).
The target of test [11] is Retinoic acid receptor RXR-alpha (Homo sapiens) (UniProt P19793). In words: qHTS assay to identify small molecule agonists of the RXR signaling pathway (AID 1159527; calls by dose curve; also: nearly all actives have a fitted effect of over 35% in size; also: potency is read from the fitted curve at half-maximal effect). In outline: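 Using 9-cis retinoic acid as the reference agonist, chemicals were tested in HEK 293T cells […] for 16 hr; substrate loading lasted 2 hr at room temperature.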

The nature of test [12]: qHTS assay to identify small molecule agonists of the RXR signaling pathway - cell viability counter screen (AID 1159529). An outline of the steps:
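Compounds dissolved in DMSO were pinned onto HEK 293T cells carrying a beta-lactamase reporter under RXR-alpha control and incubated 16 hr. Cytotoxicity was then quantified by CellTiter-Glo luminescence.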

Test [13] can be described thus: qHTS assay to identify small molecule antagonists of the retinoid acid receptor (RAR) signaling pathway - cell viability counter screen (AID 1159551). Also: nearly all actives have a fitted effect of over 35% in size. In outline:
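Cells (C3RL4) are plated, incubated overnight, dosed with compound in DMSO, then given retinol at 1 uM final. After 6 h at 37 C, CellTiter-Glo is added and luminescence read following 30 min at room temperature.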

The nature of test [14]: qHTS assay to identify small molecule antagonists of the retinoic acid receptor (RAR) signaling pathway (AID 1159552; also: nearly all actives have a fitted effect of over 50% in size). In outline: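 Test chemicals and DMSO controls were pin-transferred onto C3RL4 cells a day after seeding; retinol (1 uM final) followed at once. Luminescent reporter output was quantified after 6 hr of co-incubation and 30 min with detection reagent.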
Test [15] in a line: qHTS assay to identify small molecule agonists of the retinoic acid receptor (RAR) signaling pathway (AID 1159553). In outline: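 Seed C3RL4 reporter cells at 1,000 per well and incubate overnight at 37 C. Add compounds in DMSO, incubate 6 hr. Add luciferase reagent, wait 30 min at room temperature, read luminescence.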
Test [16] in a line: qHTS assay to identify small molecule antagonists of the estrogen related receptor (ERR) signaling pathway - cell viability counter screen (AID 1224818). Also: series mostly up to about 46 µM. In outline: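 ERR cells, 2,000/well; 6 h settle at 37 C/5% CO2; compound pin transfer (DMSO); 17.5 h at 37 C; CellTiter-Fluor, 30 min, fluorescence read.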
A short description of test [17]: qHTS assay to identify small molecule antagonists of the estrogen related receptor signaling pathway with the pleiotropic PPARgamma coactivator (PGC) cell viability counter screen (AID 1224822; also: series mostly up to about 46 µM). In outline:
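Multiplexed viability counter screen run in PGC/ERR cells treated with compounds for 17.5 h at 37 C; live-cell protease signal measured by CellTiter-Fluor fluorescence.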

Test [18] in a line: qHTS assay to identify small molecule antagonists of the estrogen related receptor (ERR) signaling pathway (AID 1224819). An outline of the steps: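 qHTS in ERR cells, 2,000/well, 1536 format. Cpd (DMSO) added after 6 h settle, 18 h 37 C. One-Glo luminescence, 30 min RT.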
A short description of test [19]: qHTS assay to identify small molecule agonists of the estrogen related receptor (ERR) signaling pathway (AID 1224820). In outline:
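Luminescence readout (One-Glo, 30 min RT) from NTP-supplied ERR cell line exposed to compounds for 18 h at 37 C. Cells seeded 2,000 per well and pre-incubated 6 h before pin-tool compound transfer.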

For test [20], the system named is estrogen-related receptor alpha (ERRalpha) with PGC-1alpha coactivator, human. In words: qHTS assay to identify small molecule antagonists of the estrogen related receptor signaling pathway with the pleiotropic PPARgamma coactivator (PGC) (AID 1224821; calls by dose curve). An outline of the steps:
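PGC/ERR reporter cells; 6 h pre-incubation 37 C/5% CO2; pin-tool compound in DMSO, 18 h 37 C; One-Glo added, 30 min RT; luminescence read. qHTS antagonist mode.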

Inconclusive results are not listed. A structure can be active in one record and inactive in another. Active and inactive are the calls of the source. Unless noted, calls follow the shape of the dose curve; as a rule, active = well fitted curve in the direction sought with a large enough effect in the repeat runs; inconclusive = weak or mixed curves; inactive = no such curve, though single readings can be large; an effect the other way counts as inactive or inconclusive.

Retinoic acid receptor RXR-alpha (Homo sapiens), sequence (P19793 whole entry, looked up): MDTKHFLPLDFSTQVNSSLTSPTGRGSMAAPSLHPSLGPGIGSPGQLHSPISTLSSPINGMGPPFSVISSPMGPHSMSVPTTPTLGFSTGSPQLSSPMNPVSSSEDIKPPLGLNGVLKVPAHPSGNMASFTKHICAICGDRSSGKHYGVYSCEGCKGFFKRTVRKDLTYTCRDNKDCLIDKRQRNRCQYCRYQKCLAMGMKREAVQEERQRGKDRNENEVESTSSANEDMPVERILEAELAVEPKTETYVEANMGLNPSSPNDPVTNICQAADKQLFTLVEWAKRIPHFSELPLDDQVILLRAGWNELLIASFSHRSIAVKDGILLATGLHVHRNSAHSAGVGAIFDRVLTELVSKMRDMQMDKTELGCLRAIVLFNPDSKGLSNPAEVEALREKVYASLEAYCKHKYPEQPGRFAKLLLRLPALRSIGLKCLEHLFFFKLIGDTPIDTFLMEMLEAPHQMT

Consider `Cc1[nH]c(=O)c(C#N)cc1-c1ccncc1`, for which the Potency entry in [1], in test [2], in test [4], in test [5], in [6] and in test [7] was “inactive” throughout. Moreover, the Potency result in test [8], in [9], in test [11], in test [12], in [13] and in [14] was “inactive” in each case. Further, the Potency result in test [15], in test [16] and in test [17] was “inactive” throughout. The call in [3] and in [10] was inactive.
As for `CC(C)=CCCC(C)CCO` (stereo not drawn), the Potency entry in test [1], in [4], in [5], in test [6], in test [7] and in test [8] was “inactive” each time. Also, the Potency entry in test [9], in test [11], in test [12], in [13], in test [14] and in test [15] was “inactive” throughout. The compound was called inactive in test [3] and in test [10].
Turning to `CC(C(=O)O)c1cccc(C(=O)c2ccccc2)c1` (stereo not drawn), the Potency entry in test [1], in [2], in [4], in test [5], in test [6] and in test [7] was “inactive” throughout. Moreover, the Potency entry in [8], in test [9], in test [11], in test [12], in [13] and in test [14] was “inactive” in each case. For the same compound, the Potency result in test [16], in test [18], in test [20] and in test [17] was “inactive” each time. In addition, the call in test [3], in [10] and in [19] was inactive.
For `COc1ccc(OC)c(C(O)CNC(=O)CN)c1` (stereo not drawn), the Potency result in test [1], in test [2], in [4], in test [5], in test [6] and in [7] was “inactive” throughout. For the same compound, the Potency result in test [8], in test [9], in test [11], in test [12], in test [13] and in test [14] was “inactive” throughout. Further, the outcome in test [3] and in test [10] was inactive.
Turning to `O=S(=O)(O)c1ccc(O)cc1`, the Potency entry in test [1], in test [4], in [5], in [6], in test [7] and in test [8] was “inactive” each time. For the same compound, the Potency entry in test [9], in test [11], in test [12], in [13] and in test [14] was “inactive” throughout. In addition, the outcome in test [3] and in [10] was inactive.
For `O=C(OCc1ccccc1)c1ccccc1O`, the Potency entry in [1], in [4], in [5], in test [6], in test [7] and in [8] was “inactive” each time. In addition, the Potency entry in [9], in test [11], in test [12], in [13] and in test [14] was “inactive” each time. Further, the call in [3] and in test [10] was inactive.
With `OC(CCl)CCl`, the Potency result in test [1], in test [2], in [4], in test [5], in [6] and in test [7] was “inactive” throughout. Besides, the Potency result in [8], in [9], in test [11], in [12] and in test [13] was “inactive” in each case. The compound was called inactive in [3] and in test [10].
In the case of `CC(C)CC(C)(O)C#CC(C)(O)CC(C)C` (stereo not drawn), the Potency entry in [1], in [2], in test [4], in test [5], in [6] and in test [7] was “inactive” in each case. For the same compound, the Potency entry in [8], in [9], in [12], in [13], in test [14] and in test [15] was “inactive” throughout. Also, the compound was classed as inactive in test [3] and in [10]. The Potency in test [11] was 12.1 µM (active) and inactive.
